SMILES strings stand for the structures. About 83,000 compounds went through this panel and 20% of them were active in at least one assay; those are over-represented in the sample as a whole.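 Step 1: grow cells in 96-well plates. Step 2: add test compound at a single concentration. Step 3: incubate 48 h. Step 4: record percent growth.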 Unmarked numbers belong to inactive results. Calls of active or inactive are those of the source. Rule for the calls: active = growth percent below 10; inactive = the rest.

Among the test systems are SR leukemia; RPMI-8226 leukemia; OVCAR-8 ovarian; OVCAR-5 ovarian; OVCAR-4 ovarian; SK-OV-3 ovarian; IGROV1 ovarian; OVCAR-3 ovarian; HS 578T breast; NCI/ADR-RES ovarian; MDA-MB-435 melanoma; SW-620 colon; MCF7 breast; HCT-116 colon; HCC-2998 colon; KM12 colon; T-47D breast; BT-549 breast.
Common to all, as to assay: NCI-60 one-dose screen, 48 h (100 = growth as untreated, 0 = no growth, -100 = all killed)
Common to all, as to conditions: 10 µM unless noted

Regarding `CCOC(=O)c1c2c(cn1Cc1ccccc1)-c1oncc1CC2`, the growth in the assay on SR leukemia is 91.8%; with RPMI-8226 leukemia, 100%; in the assay on OVCAR-8 ovarian it was 84.9%; in the assay with OVCAR-5 ovarian, 88.3%; with OVCAR-4 ovarian, 104%; with SK-OV-3 ovarian it was 109%. For the same compound, the growth in the assay on IGROV1 ovarian is 101%; in the assay with OVCAR-3 ovarian it was 103%; in the assay with HS 578T breast, 91.9%; in the assay on NCI/ADR-RES ovarian, 98.3%; in the assay with MDA-MB-435 melanoma, 111%; in the assay with SW-620 colon, 103%. The growth in the assay with MCF7 breast is 98.8%; in the assay with HCT-116 colon it was 90.5%; in the assay with HCC-2998 colon it was 111%; in the assay with KM12 colon, 104%.

`CC(=O)O.[In]`: the growth with SR leukemia is 93.4%; in the assay on RPMI-8226 leukemia, 102%; in the assay on OVCAR-8 ovarian, 102%; in the assay with OVCAR-5 ovarian, 105%; in the assay on OVCAR-4 ovarian, 114%; in the assay with SK-OV-3 ovarian, 103%. Moreover, the growth in the assay on IGROV1 ovarian was 106%; in the assay on OVCAR-3 ovarian it was 116%; in the assay on NCI/ADR-RES ovarian, 107%; with T-47D breast, 103%; in the assay on BT-549 breast, 105%; in the assay on MDA-MB-435 melanoma it was 102%. Besides, the growth in the assay on SW-620 colon was 106%; in the assay on MCF7 breast, 108%; in the assay on HCT-116 colon it was 106%; in the assay with HCC-2998 colon, 108%; in the assay on KM12 colon it was 104%.

For `CSCc1ncc(-c2ccc(C(F)(F)F)cc2)c(NC2CCCCCC2)n1`, the growth in the assay on SR leukemia was 13.4% [25 µM]; in the assay on RPMI-8226 leukemia it was 3.14% [25 µM] (active); with OVCAR-8 ovarian it was 75.1% [25 µM]; in the assay on OVCAR-5 ovarian, 97% [25 µM]; in the assay on OVCAR-4 ovarian, 83% [25 µM]; with SK-OV-3 ovarian, 97.9% [25 µM]. Moreover, the growth is 81.2% [25 µM] in the assay with IGROV1 ovarian; 39.4% [25 µM] in the assay with OVCAR-3 ovarian; 74.9% [25 µM] in the assay with NCI/ADR-RES ovarian; 53.5% [25 µM] in the assay on T-47D breast; 82.1% [25 µM] in the assay with BT-549 breast; 78.7% [25 µM] in the assay with MDA-MB-435 melanoma. The growth with SW-620 colon is 53.1% [25 µM]; in the assay on MCF7 breast, 68% [25 µM]; with HCT-116 colon it was 38.1% [25 µM]; in the assay with HCC-2998 colon, 89.9% [25 µM]; in the assay on KM12 colon, 52.1% [25 µM].

In the case of `N#Cc1ccc(OCc2nc(N)nc(N)c2-c2ccc(Cl)c(Cl)c2)cc1`, the growth is 26% in the assay with SR leukemia; 67.7% in the assay on RPMI-8226 leukemia; 19.5% in the assay on OVCAR-8 ovarian; 36.9% with OVCAR-5 ovarian; 98.6% in the assay on OVCAR-4 ovarian; 38.5% with SK-OV-3 ovarian. For the same compound, the growth was 24.3% in the assay on IGROV1 ovarian; 45.8% in the assay on OVCAR-3 ovarian; 38.9% in the assay with NCI/ADR-RES ovarian; 82.2% with T-47D breast; 34.2% in the assay with BT-549 breast; 15.9% in the assay on MDA-MB-435 melanoma. The growth in the assay on SW-620 colon is 21.8%; with MCF7 breast, 15.2%; with HCT-116 colon, 11.9%; with HCC-2998 colon it was 40.4%; in the assay with KM12 colon, 43.2%.

Regarding `Nc1ncn([C@@H]2O[C@H](CO)[C@@H](O)C2(F)F)c(=O)n1`, the growth in the assay on SR leukemia was 15%; in the assay on RPMI-8226 leukemia, 39.2%; in the assay on OVCAR-8 ovarian it was 49.8%; in the assay with OVCAR-5 ovarian, 87%; in the assay with OVCAR-4 ovarian, 94.9%; in the assay on SK-OV-3 ovarian it was 71.1%. Moreover, the growth with IGROV1 ovarian is 56.8%; in the assay on OVCAR-3 ovarian it was 70.6%; in the assay on NCI/ADR-RES ovarian, 42.1%; in the assay on T-47D breast, 76.2%; with BT-549 breast it was 53.6%; in the assay on MDA-MB-435 melanoma, 53%. Moreover, the growth in the assay with SW-620 colon is 51.2%; in the assay with MCF7 breast, 20.7%; with HCT-116 colon it was 29.8%; in the assay with HCC-2998 colon, 60.4%; in the assay with KM12 colon it was 61.2%.

`CC[C@H](Nc1ncnc2nc[nH]c12)c1nc2cccc(NCc3ccc(C(=O)NO)o3)c2c(=O)n1-c1ccccc1`: the growth was 76.2% with SR leukemia; 94.9% with RPMI-8226 leukemia; 99.2% with OVCAR-8 ovarian; 98.3% in the assay with OVCAR-5 ovarian; 97.3% with OVCAR-4 ovarian; 110% in the assay on SK-OV-3 ovarian. For the same compound, the growth was 106% with IGROV1 ovarian; 97.6% in the assay on OVCAR-3 ovarian; 101% in the assay with NCI/ADR-RES ovarian; 80.8% in the assay with T-47D breast; 86% with BT-549 breast; 105% in the assay on MDA-MB-435 melanoma. In addition, the growth in the assay on SW-620 colon is 107%; in the assay with MCF7 breast, 91.4%; in the assay with HCT-116 colon, 96.9%; in the assay with HCC-2998 colon it was 104%; in the assay with KM12 colon, 103%.

For the compound `O=C(N/N=C\c1ccc(-c2ccc(Br)cc2)o1)c1cc2oc(-c3cccc(C(F)(F)F)c3)cc2[nH]1`, the growth in the assay on SR leukemia is -3.49% (active); in the assay on RPMI-8226 leukemia it was 98.4%; with OVCAR-8 ovarian it was 103%; in the assay on OVCAR-5 ovarian, 88.4%; in the assay with OVCAR-4 ovarian, 106%; in the assay with SK-OV-3 ovarian, 115%. In addition, the growth with IGROV1 ovarian was 130%; in the assay with OVCAR-3 ovarian it was 101%; in the assay on HS 578T breast, 81.1%; with NCI/ADR-RES ovarian, 96%; in the assay with MDA-MB-435 melanoma, 98.9%; in the assay on SW-620 colon, 118%. The figures for the growth in the assay with MCF7 breast, with HCC-2998 colon and in the assay on KM12 colon were 89.9%, 85.5% and 74%, respectively.

As for `CC(C)OC(=O)c1ccc2n1CCCc1cnc(Nc3ccccc3)nc1-2`, the growth was 35.4% in the assay on SR leukemia; 58.4% in the assay with RPMI-8226 leukemia; 82.4% in the assay with OVCAR-8 ovarian; 93.8% in the assay with OVCAR-5 ovarian; 61.4% with OVCAR-4 ovarian; 97% in the assay on SK-OV-3 ovarian. The growth is 83.7% in the assay with IGROV1 ovarian; 84.7% in the assay on OVCAR-3 ovarian; 99% in the assay with HS 578T breast; 69.7% with NCI/ADR-RES ovarian; 42.7% with MDA-MB-435 melanoma; 91% in the assay on SW-620 colon. In addition, the growth is 65.4% in the assay with MCF7 breast, 73.2% with HCT-116 colon, 104% in the assay with HCC-2998 colon and 52.8% with KM12 colon.

Take `C/C(=N\Nc1ccc(Cl)cn1)c1ccccn1`: the growth with SR leukemia was 4.86% (active); in the assay with RPMI-8226 leukemia, 8.56% (active); in the assay with OVCAR-8 ovarian it was 16.6%; in the assay with OVCAR-5 ovarian, 23.1%; in the assay on OVCAR-4 ovarian, 28.7%; with SK-OV-3 ovarian, 3.63% (active). For the same compound, the growth is 10.2% in the assay on IGROV1 ovarian; 20.5% in the assay with OVCAR-3 ovarian; 34.6% in the assay with HS 578T breast; -10.2% (active) in the assay with NCI/ADR-RES ovarian; 9.46% (active) with BT-549 breast; 26.4% in the assay with MDA-MB-435 melanoma. In addition, the growth with MCF7 breast was 3.89% (active); with HCT-116 colon, 1.21% (active); with HCC-2998 colon it was 27%; with KM12 colon it was 20%.

Regarding `O=C(/C=C\c1ccc(NCc2ccc(C(=O)O)cc2)cc1)CCl`, the growth with SR leukemia is -12.1% (active); with RPMI-8226 leukemia, 60.4%; with OVCAR-8 ovarian it was 66.9%; in the assay on OVCAR-5 ovarian it was 114%; in the assay with OVCAR-4 ovarian it was 90.6%; with SK-OV-3 ovarian it was 106%. Moreover, the growth in the assay on IGROV1 ovarian was 90.4%; with OVCAR-3 ovarian, 72.4%; with NCI/ADR-RES ovarian it was 100%; with T-47D breast it was -22.8% (active); in the assay on BT-549 breast, 64.3%; in the assay with MDA-MB-435 melanoma, 89.5%. For the same compound, the growth in the assay on SW-620 colon is 3.72% (active); in the assay on MCF7 breast, 24%; in the assay on HCT-116 colon it was -15.3% (active); with HCC-2998 colon it was 97.5%; in the assay with KM12 colon it was 98.2%.

Take `COc1ccc2cc(C(C)C(=O)Nc3ccc(S(=O)(=O)Nc4cc(C)on4)cc3)ccc2c1` (stereo not given): the growth in the assay with SR leukemia was 100%; with RPMI-8226 leukemia, 96.6%; with OVCAR-8 ovarian it was 95.8%; in the assay on OVCAR-5 ovarian it was 112%; in the assay with OVCAR-4 ovarian, 100%; in the assay on SK-OV-3 ovarian, 101%. In addition, the growth in the assay on IGROV1 ovarian was 114%; with OVCAR-3 ovarian, 110%; in the assay on NCI/ADR-RES ovarian it was 105%; in the assay with T-47D breast, 84.8%; with MDA-MB-435 melanoma it was 105%; in the assay on MCF7 breast, 102%. The values for the growth in the assay with HCT-116 colon and with KM12 colon were 96.5% and 110%, respectively.

Turning to `O=C(/C=C1\C(=O)N(Cc2ccc([N+](=O)[O-])cc2)c2ccccc21)c1ccc(OCCN2CCCCC2)cc1`, the growth with SR leukemia is -27.9% (active); in the assay with RPMI-8226 leukemia, -36% (active); with OVCAR-8 ovarian it was 0.287% (active); in the assay on OVCAR-5 ovarian, -40.6% (active); in the assay on OVCAR-4 ovarian, -58.8% (active); in the assay on SK-OV-3 ovarian it was 85%. The growth with IGROV1 ovarian is -49.3% (active); in the assay with OVCAR-3 ovarian it was -93.8% (active); with NCI/ADR-RES ovarian, 6.18% (active); with T-47D breast, -62.8% (active); in the assay with MDA-MB-435 melanoma, 22.5%; in the assay on SW-620 colon, -78.7% (active). Besides, the growth in the assay on MCF7 breast was -47.5% (active); in the assay on HCT-116 colon it was -91.2% (active); in the assay with HCC-2998 colon, 42.1%; in the assay with KM12 colon, 3.66% (active).
